Measured values from PubChem BioAssay (NCATS).
Records with an inconclusive call do not appear. Active and inactive are the calls of the source. The call rests on the fitted dose curve; in most records, active means well fitted curve in the direction sought with a large enough effect; inconclusive means small, poorly fitted or top-dose-only effect, or another doubt; inactive means no such curve, though single readings can be large; an effect the other way counts as inactive or inconclusive.

What was measured:
[1] = target: Metallo-beta-lactamase type 2 (Klebsiella pneumoniae) (UniProt C7C422); test: qHTS to identify inhibitors of the New Delhi Metallo-beta-lactamase (NDM): assay validation screen against the NCATS LOPAC Collection (AID 1794843); conditions: NDM-1 enzyme, nitrocefin hydrolysis, absorbance 485 nm; series mostly up to 38.4 µM
Chain of Metallo-beta-lactamase type 2 (Klebsiella pneumoniae) (C7C422 whole entry, looked up): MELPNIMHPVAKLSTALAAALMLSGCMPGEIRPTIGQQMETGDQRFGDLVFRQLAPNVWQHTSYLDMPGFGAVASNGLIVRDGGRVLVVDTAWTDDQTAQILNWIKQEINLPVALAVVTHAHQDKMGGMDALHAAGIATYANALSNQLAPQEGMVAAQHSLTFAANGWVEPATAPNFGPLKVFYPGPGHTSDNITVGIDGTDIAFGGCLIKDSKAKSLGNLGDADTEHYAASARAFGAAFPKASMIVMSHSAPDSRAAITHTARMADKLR
Method in brief: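 Absorbance at 485 nm from nitrocefin turnover (50 uM solution added), read at plateau, gives the read-out. Compounds in DMSO were incubated first with 2 nM final NDM-1 in pH 7.0 HEPES buffer containing 1 uM ZnSO4 and 0.01% Tween20.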

[2] = target: Glutathione peroxidase 1 (Homo sapiens) (UniProt P07203); test: Primary qHTS Assay for Inhibitors of Recombinant Selenoprotein Glutathione Peroxidase 1 (GPX1) (AID 1845191); conditions: recombinant GPX1, GR-coupled NADPH fluorescence, 15 min; series mostly up to 48.8 µM; further: nearly all actives have a fitted effect of over 65% in size
Chain of Glutathione peroxidase 1 (Homo sapiens) (P07203 whole entry, looked up): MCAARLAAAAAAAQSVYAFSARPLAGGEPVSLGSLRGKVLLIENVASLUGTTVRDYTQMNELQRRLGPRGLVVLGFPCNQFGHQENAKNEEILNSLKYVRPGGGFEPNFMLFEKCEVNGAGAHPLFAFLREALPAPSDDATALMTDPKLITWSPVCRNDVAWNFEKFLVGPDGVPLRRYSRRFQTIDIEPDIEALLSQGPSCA
Method in brief: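 Recombinant GPX1 (10 nM final) was preincubated with compound for 30 min at room temperature, then reacted with 1 mM GSH, 0.5 mM CHP, 0.5 mM NADPH and 100 nM glutathione reductase; NADPH fluorescence (340/450 nm) was read at 0 and 15 min.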

[3] = target: Phospholipid hydroperoxide glutathione peroxidase GPX4 (Homo sapiens) (UniProt P36969); test: Primary qHTS Assay for Inhibitors of Recombinant Selenoprotein Glutathione Peroxidase 4 (GPX4) (AID 1845192); conditions: recombinant GPX4, GR-coupled NADPH fluorescence, 15 min; series mostly up to 50 µM; further: nearly all actives have a fitted effect of over 65% in size
Chain of Phospholipid hydroperoxide glutathione peroxidase GPX4 (Homo sapiens) (P36969 whole entry, looked up): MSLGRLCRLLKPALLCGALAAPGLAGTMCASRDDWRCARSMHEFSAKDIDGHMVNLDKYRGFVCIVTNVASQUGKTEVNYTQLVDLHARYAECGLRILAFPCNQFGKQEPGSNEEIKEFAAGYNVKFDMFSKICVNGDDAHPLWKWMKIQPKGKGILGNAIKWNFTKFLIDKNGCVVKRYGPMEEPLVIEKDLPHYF
Method in brief: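 GR-coupled readout: 100 nM GR, 1 mM GSH, 0.5 mM NADPH; NADPH fluorescence (ex 340/em 450 nm) read at t=0 and after 15 min RT. GPX4 200 nM, preincubated 30 min with compound; substrate 0.5 mM CHP.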

[4] = Viability counterscreen for antagonist of constitutive androstane receptor (CAR) against the NCATS DSHEA and TCM libraries (AID 1794837); conditions: CAR reporter cell line viability counterscreen, qHTS; series mostly up to 40 µM;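 further: compound exposure lasted 24 h before viability reading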
Method in brief: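 Viability was measured by CellTiter-Fluor fluorescence (405/540 nm, 1 hr) in HepG2-CYP2B6-hCAR cells. Cells were co-treated 24 hr with 48 uM CITCO (final), antagonist mode, and test substances.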

[5] = Viability counterscreen for agonist of constitutive androstane receptor (CAR) against the NCATS DSHEA and TCM libraries (AID 1794838); conditions: HepG2 cell viability counterscreen, CAR agonist assay, co-treated with 0.75 µM CAR antagonist; series mostly up to 40 µM
Method in brief: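 Cell viability, from CellTiter-Fluor fluorescence (405/540 nm), was scored after a 24 h, 37C exposure of HepG2 cells carrying CYP2B6 reporter and hCAR to test substances in presence of 0.75 uM PK11195.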

[6] = target: Nuclear receptor subfamily 1 group I member 3 (Homo sapiens) (UniProt Q14994); test: Primary qHTS for agonist of constitutive androstane receptor (CAR) against the NCATS DSHEA and TCM libraries (AID 1794839); conditions: CAR agonist reporter cells, qHTS luminescence, CAR antagonist co-added at 0.75 µM; series mostly up to 40 µM;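 further: HepG2 cells expressing human CAR with a CYP2B6 reporter plus PK11195 antagonist; luciferase reporter luminescence read with ONE-Glo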
Chain of Nuclear receptor subfamily 1 group I member 3 (Homo sapiens) (Q14994 whole entry, looked up): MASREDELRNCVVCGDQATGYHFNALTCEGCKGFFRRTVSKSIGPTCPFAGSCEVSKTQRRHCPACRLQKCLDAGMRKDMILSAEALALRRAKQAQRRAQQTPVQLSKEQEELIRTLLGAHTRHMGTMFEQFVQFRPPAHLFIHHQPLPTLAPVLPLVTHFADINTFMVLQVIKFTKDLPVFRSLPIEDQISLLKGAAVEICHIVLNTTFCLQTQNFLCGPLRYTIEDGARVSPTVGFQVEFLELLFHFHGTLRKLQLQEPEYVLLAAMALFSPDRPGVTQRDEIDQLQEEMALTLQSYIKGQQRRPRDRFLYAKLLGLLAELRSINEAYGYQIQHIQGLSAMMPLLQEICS
Method in brief: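 Agonist mode in presence of hCAR antagonist PK11195 (0.75 µM final): test substances, 24 h, 37 °C, on HepG2-CYP2B6-hCAR cells. Same-well readouts: fluorescence viability, then ONE-Glo luminescence; CITCO as reference agonist.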

[7] = HepG2 viability counterscreen (readout 2: ATP content) against the NCATS DSHEA and TCM libraries (AID 1794840); conditions: ATP content luminescence; series mostly up to 27.3 µM;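 further: HepG2 cells exposed to substances for about 24 h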
Method in brief: (§1)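 Readout 1: cellular protease activity, GF-AFC substrate (25 uM final, 30 min, fluorescence 380/510 nm). Readout 2: ATP content by CellTiter-Glo luminescence after 30 min at RT. Both follow ~24 h exposure of HepG2 cells (1,000/well) to substances.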

[8] = HepG2 viability counterscreen (readout 1: protease activity) against the NCATS DSHEA and TCM libraries (AID 1794841); conditions: qHTS concentration series; series mostly up to 27.3 µM;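 further: cells exposed to compounds for about 24 h before the protease read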
Method in brief: as §1

[9] = NCATS anti-infectives library activity on HEK293 viability as a counter-qHTS vs the C. elegans viability qHTS (AID 1745854); conditions: HEK293 viability counter-screen; series mostly up to 83.3 µM
Method in brief: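 HEK293 cells, 1500 per well, exposed 24 hr at 37C in 5% CO2 to compounds in a 1:5 titration, up to 41.7 uM final. Viability read as CellTiter-Glo luminescence after 10 min at room temperature.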

Measured: Potency

Cc1cc2c(cc1Cl)N(C(=O)Nc1ccnc3ccccc13)CC2
inactive: [1] | [2] | [3]

O[Si](CCCN1CCCCC1)(c1ccc(F)cc1)C1CCCCC1 (configuration not stated)
inactive: [1] | [2] | [3]

N=C(N)c1ccc(N)cc1
inactive: [1] | [2] | [3]

C=C1C[C@@]23CC[C@H]4[C@@](C)(CCC[C@@]4(C)C(=O)OC4OC(CO)C(O)C(O)C4O)[C@@H]2CC[C@]1(OC1OC(CO)C(O)C(O)C1OC1OC(CO)C(O)C(O)C1O)C3 (some centres not stated)
inactive: [4] | [5] | [6] | [7] | [8] | [1] | [2] | [3]

COc1ccccc1N1CCN(CCCCN2C(=O)c3ccccc3C2=O)CC1
inactive: [1] | [2] | [3]

O=C(O)C1CN(CCCP(=O)(O)O)CCN1 (configuration not stated)
inactive: [1] | [2] | [3]

N[C@H]1CONC1=O
inactive: [9] | [1] | [3]

Cc1nc2n(c(=O)c1CCN1CCC(c3noc4cc(F)ccc34)CC1)CCCC2O (configuration not stated)
inactive: [1] | [2] | [3]

O=C(O)/C=C/c1ccc(O)c(O)c1
inactive: [4] | [5] | [6] | [7] | [1] | [2] | [3]

NC1C=CC=C(C(=O)O)C1 (configuration not stated)
inactive: [1] | [2] | [3]

O=S(=O)(c1cccc2c(Cl)cccc12)N1CCCNCC1
inactive: [1] | [2] | [3]

CN1CCc2cc(Cl)c(O)cc2[C@@H](c2ccccc2)C1
inactive: [1] | [2] | [3]

O=c1[nH]ccc2c(O)cccc12
inactive: [1] | [2] | [3]

CC[C@H](NC(=O)c1c(C)c(-c2ccccc2)nc2ccccc12)c1ccccc1
inactive: [1] | [2] | [3]

NC(N)=[N+]1CCc2ccccc2C1
inactive: [1] | [2] | [3]

O=C1Cc2c([nH]c3ccc(Br)cc23)-c2ccccc2N1
inactive: [1] | [2] | [3]

CCCCS(=N)(=O)CC[C@H](N)C(=O)O (some centres not stated)
inactive: [1] | [2] | [3]

C=CC[C@H](N)C(=O)O
inactive: [1] | [2] | [3]

O=C(O)CCC/C=C\C[C@@H]1[C@@H](/C=C/[C@H](O)C2Cc3ccccc3C2)[C@@H](F)C[C@@H]1O
inactive: [1] | [2] | [3]

N#CC(C#N)=C(N)/C(C#N)=C/c1ccc(O)cc1
inactive: [1] | [2] | [3]

C=CCNc1ncnc2ccc(Br)cc12
inactive: [1] | [2] | [3]

C=CCN1CCc2c(cc(O)c(O)c2Cl)C(c2ccccc2)C1 (configuration not stated)
inactive: [1] | [2] | [3]

COC(=O)C(N)Cc1ccc(Cl)cc1 (configuration not stated)
inactive: [1] | [2] | [3]

CC[n+]1c(/C=C/C=C2/N(C)c3ccccc3C2(C)C)sc2ccccc21
inactive: [1] | [2] | [3]

COc1ccc(NC(=O)c2ccc(-c3ccc(-c4noc(C)n4)cc3C)cc2)cc1N1CCN(C)CC1
inactive: [1] | [2] | [3]

CCCN(CCc1ccccc1)C1CCc2c(O)cccc2C1 (configuration not stated)
inactive: [1] | [2] | [3]

C#CCn1c(=O)c2c(ncn2C)n(C)c1=O
inactive: [1] | [2] | [3]

Cn1c(=O)c2[nH]c(C3CCCC3)nc2n(C)c1=O
inactive: [1] | [2] | [3]

Nc1ncnc2c1c(-c1ccc(Oc3ccccc3)cc1)cn2C1CCCC1
inactive: [1] | [2] | [3]

Nc1ccc2c3c(cccc13)C(=O)NC2=O
inactive: [1] | [2] | [3]

O=C1Nc2ccc(I)cc2/C1=C/c1cc(Br)c(O)c(Br)c1
inactive: [1] | [2] | [3]

O=C(O)c1cccnc1C(=O)O
inactive: [1] | [2] | [3]

COc1ccc(CCN(C)CCc2ccc(OC)c(OC)c2)cc1OC
inactive: [1] | [2] | [3]

c1ccc(C(NCCNC(c2ccccc2)c2ccccc2)c2ccccc2)cc1
inactive: [1] | [2] | [3]

COc1cc(C(O)C(=O)O)ccc1O (configuration not stated)
inactive: [1] | [2] | [3]

CN(C)S(=O)(=O)c1ccc2c(c1)/C(=C/c1cc3c([nH]1)CCCC3)C(=O)N2
inactive: [1] | [2] | [3]

O=C(O)Cc1ccc(O)c(O)c1
inactive: [1] | [2] | [3]

Cn1cc(C(=O)OCC2CCN(CCNS(C)(=O)=O)CC2)c2ccccc21
inactive: [1] | [2] | [3]

Nc1ncnc2c1ncn2C1CCCC1
inactive: [1] | [2] | [3]

Brc1c(Br)c(Br)c2[nH]cnc2c1Br
inactive: [1] | [2] | [3]

C[C@H]1CC2C3CCC4=CC(=O)C=C[C@]4(C)[C@@]3(Cl)[C@@H](O)C[C@]2(C)[C@@]1(O)C(=O)CO (some centres not stated)
inactive: [1] | [2] | [3]
